From ChEMBL document CHEMBL3988442, “University of Dundee, Small-Polar-MMV Screening Library” (2021)

target: T1, Aspartate--tRNA(Asp/Asn) ligase (Mycobacterium tuberculosis (strain ATCC 25618 / H37Rv)) (UniProt P9WFW3); test: Assay for Asp RNA synthetase-1 from Mycobacterium tuberculosis; type: functional; parameters: scale not given: in the data most compounds retested in dose-response had high values; details: 30 µM
T1 sequence (whole entry): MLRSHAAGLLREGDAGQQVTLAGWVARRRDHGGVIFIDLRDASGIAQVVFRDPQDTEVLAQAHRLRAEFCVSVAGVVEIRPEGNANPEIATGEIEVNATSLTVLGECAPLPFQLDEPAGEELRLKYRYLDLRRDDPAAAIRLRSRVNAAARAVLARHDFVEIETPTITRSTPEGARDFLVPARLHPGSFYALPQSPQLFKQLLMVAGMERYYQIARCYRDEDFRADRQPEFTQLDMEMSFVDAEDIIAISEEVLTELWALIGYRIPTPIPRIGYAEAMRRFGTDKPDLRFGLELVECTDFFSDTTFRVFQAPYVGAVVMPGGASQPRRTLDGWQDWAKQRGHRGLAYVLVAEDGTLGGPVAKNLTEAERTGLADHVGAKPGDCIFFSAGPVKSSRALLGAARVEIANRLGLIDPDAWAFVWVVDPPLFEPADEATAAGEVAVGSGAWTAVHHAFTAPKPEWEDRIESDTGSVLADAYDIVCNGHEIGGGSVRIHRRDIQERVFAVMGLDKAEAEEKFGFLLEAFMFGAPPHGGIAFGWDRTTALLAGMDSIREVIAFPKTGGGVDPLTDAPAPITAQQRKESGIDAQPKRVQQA

Row | Compound | Percent Effect
1 | CN1C(=O)CC(C(=O)O)C12CCN(Cc1ccc(Cl)cc1F)CC2 (centres undefined) | -1.62%
2 | OC1(CN2CCCC2)CCCN(Cc2ccc(F)cc2Cl)C1 (centres undefined) | 4.15%
3 | CN(C)CCCNC(=O)c1cc(Br)c2c(c1)OCCO2 | 0.724%
4 | Cc1ccc2ncnc(N3CCOCC3c3c(C)nn(C)c3C)c2c1 (centres undefined) | -0.356%
5 | O=C(CC1=CCCCC1)NCCc1csc(N2CCCC2)n1 | 2.52%
6 | Cc1cccc(NC(=O)[C@@H]2CCCN2CC(=O)N2CCCCCC2)n1 | -2.13%
7 | CSCC(=O)N1CCCC1c1noc(C2CC2)n1 (centres undefined) | 0.839%
8 | CCC(=O)N1CCc2[nH]cnc2C12CCN(C(=O)c1snnc1C)CC2 | 1.62%
9 | CC(O)CN1CCN(C(=O)c2cnn(-c3ccccc3F)c2)CC1 (centres undefined) | -2.52%
10 | COc1cccc(S(=O)(=O)CCN2CCC3(CC2)OCCO3)c1 | -0.724%
11 | Cc1nn(CCO)c(C)c1CNC1CCc2c(Cl)cccc21 (centres undefined) | 0.54%
12 | COc1cccc(Cc2nnc(SC3CCOC3=O)o2)c1 (centres undefined) | -2.01%
13 | CC(=O)c1cn(CC(=O)NC(C(=O)O)C(C)C)c2ccccc12 (centres undefined) | -0.402%
14 | O=C(c1ccsc1)N1C[C@@H](CN2CCCC2)[C@@H](CO)C1 | -2.54%
15 | CNC(=O)c1cccc(CNC(=O)C2CC(=O)N(CCN(C)C)C2)c1 (centres undefined) | -2.01%
16 | Cc1nnsc1C(=O)N1CCC2(CC1)c1nc[nH]c1CCN2CC(C)C | -1.53%
17 | Cc1ccccc1CS(=O)(=O)NCCCN1CCCCC1 | -2.17%
18 | CCC(CO)N(Cc1ccccn1)C(=O)c1ccc2c(c1)CCO2 (centres undefined) | -5.37%
19 | CN(CCO)Cc1nnc(C2CCN(C(=O)C(C)(C)C)CC2)n1C | 3.14%
20 | COC(=O)CCN1CCCC1c1ccccc1Cl (centres undefined) | 2.1%

Row | Compound | Percent Effect
21 | CCCC(NC(=O)c1cc(C)ccc1C)c1nnn[nH]1 (centres undefined) | -2.52%
22 | O=C(CCNS(=O)(=O)c1ccccc1)NCc1ccoc1 | -2.82%
23 | Cc1ccc(CNC(=O)N(Cc2ccccc2F)C2CC2)cn1 | -0.931%
24 | CCCS(=O)(=O)N1CCC(NC(=O)c2ccc(Cl)s2)CC1 | 0.379%
25 | CN1CCCC(CNC(=O)N2CCN(Cc3ccon3)CC2)C1 (centres undefined) | -6.42%
26 | CN(C)CCn1c(=O)oc2ccc(NC(=O)CC(C)(C)C)cc21 | 0.793%
27 | Cc1cc(N2CCN(Cc3ccc(C)o3)CC2)cc(C)n1 | -1.34%
28 | COc1ncccc1NC(=O)N1CCC(CN2CCOCC2)CC1 | -3.02%
29 | CS(=O)(=O)NCC(=O)NC1CCc2nccn2C1 (centres undefined) | 2.91%
30 | CCn1nc(CC(C)C)cc1C(=O)N1C[C@H](O)[C@@H](N2CCCCC2)C1 | -2.61%
31 | Cn1c(C(=O)N2CCC(C(=O)N3CCCC3)CC2)c(Cl)c2ccccc21 | -5.07%
32 | Cc1cnn(Cc2cc(F)ccc2F)c1NC(=O)C1COCCO1 (centres undefined) | -0.287%
33 | NC(=O)C1CCN(Cc2cccc(NC(=O)c3ccsc3)c2)CC1 | -1.25%
34 | COc1ccc(CNC(C)c2cccc(Cl)c2)c(OC)c1OC (centres undefined) | -3.05%
35 | Cc1cc(F)ccc1OC1(C(=O)O)CCN(Cc2ccncc2)CC1 | -3.25%
36 | CN1CCN(C(CNC(=O)CCn2cccn2)c2cccs2)CC1 (centres undefined) | -1.05%
37 | CCc1cc(N2CCSCC2)n2nc(C)c(C)c2n1 | 4.1%
38 | COc1ccc(NC(=O)CCC2CCCN(Cc3ncon3)C2)cc1Cl (centres undefined) | -0.862%
39 | Cc1ccc(C(NC(=O)[C@H]2CC[C@@H](O)CC2)c2cccnc2)cc1C (some centres undefined) | -3.21%
